Sampled rows, rich in hits. Any-hit rate of the full collection: about 0.42%.
B2AR arrestin = beta2AR (human) beta-arrestin recruitment activity; P07550; beta-arrestin recruitment to beta2AR, cell-based reporter; Potency, µM (series often up to 46.1 µM), most hits filed as activators; actives 0.02% (n = 330,000); also: nearly all actives have a fitted effect of over 65% in size
Chronic BCR inh = blocks chronic active B-cell receptor signaling. actives 0.05% (n = 340,000). ABC-DLBCL IkBa-CBG/CBR reporter, luminescence ratio, 4 h. Potency, µM (series often up to 46.1 µM), most hits filed as inhibitors; active = well fitted inhibition curve with a large enough effect in the signal ratio, with a control signal flat, not every such curve was filed as active; inconclusive = small, poorly fitted or top-dose-only effect, or effect the other way, or a change in a side signal; the % refers to the signal ratio
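TMD8 ABC-DLBCL cells carrying doxycycline-inducible green luciferase fused to IkappaBalpha plus unfused red luciferase were exposed to compounds (up to 46 uM) for 4 hrs at 37C. Activity came from the overlap-corrected green/red luminescence ratio.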
Tb PFK inh = T. brucei PFK enzyme inhibition. O15648. T. brucei PFK, ADP-Glo luminescence. Potency, µM (series often up to 57.5 µM), usual class: inhibitors. actives 0.17% (n = 330,000). AID 485367; also: nearly all actives have a fitted effect of over 60% in size
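Luminescent ADP detection (ADP-Glo, two-step: ATP depletion then ADP-to-ATP conversion for luciferase) reported PFK activity after 45 min room-temperature reaction of 1.25 nM enzyme with 0.5 mM F6P and 0.1 mM ATP at pH 8.0.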
Pin1 inh = human Pin1 inhibition; Pin1 FP peptide displacement, HiFluor488, 10 min; Potency, µM (top dose mostly 115 µM), most hits filed as inhibitors; Q13526; actives 0.009% (n = 390,000); active = well fitted inhibition curve with a large enough effect in the polarisation, with a control signal flat, not every such curve was filed as active; inconclusive = small, poorly fitted or top-dose-only effect, or effect the other way, or a change in a side signal; inactive = no such curve, though single readings can be large or run the other way; the % refers to the polarisation
Target sequence (Q13526 whole entry, looked up): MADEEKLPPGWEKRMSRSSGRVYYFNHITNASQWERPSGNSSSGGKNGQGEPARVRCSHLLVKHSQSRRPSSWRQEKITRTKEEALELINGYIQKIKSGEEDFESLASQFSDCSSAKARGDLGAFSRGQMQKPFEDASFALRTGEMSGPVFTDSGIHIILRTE
GLS inh = inhibitors of human glutaminase (GLS). Potency, µM (highest dose often 45.5 µM), usual class: inhibitors. GLS enzymatic activity, qHTS titration. AID 624170. actives 0.21% (n = 410,000). O94925
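Read-out is an Amplex red fluorescence increase coupled through glutamate oxidase and HRP, measured before and after 30 min room-temperature incubation. hKGA is in 45 mM KH2PO4 (pH 8.2) with 0.02% Tween-20; glutamine added as 1mM solution.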
PGK inhibitor = inhibitors of T. brucei phosphoglycerate kinase; Potency, µM (highest dose often 57.5 µM), hits mostly inhibitors; actives 0.043% (n = 380,000); PGK/GAPDH coupled, Kinase-Glo luminescence, 60 min; P07378; also: nearly all actives have a fitted effect of over 60% in size
Target sequence (P07378 whole entry, looked up): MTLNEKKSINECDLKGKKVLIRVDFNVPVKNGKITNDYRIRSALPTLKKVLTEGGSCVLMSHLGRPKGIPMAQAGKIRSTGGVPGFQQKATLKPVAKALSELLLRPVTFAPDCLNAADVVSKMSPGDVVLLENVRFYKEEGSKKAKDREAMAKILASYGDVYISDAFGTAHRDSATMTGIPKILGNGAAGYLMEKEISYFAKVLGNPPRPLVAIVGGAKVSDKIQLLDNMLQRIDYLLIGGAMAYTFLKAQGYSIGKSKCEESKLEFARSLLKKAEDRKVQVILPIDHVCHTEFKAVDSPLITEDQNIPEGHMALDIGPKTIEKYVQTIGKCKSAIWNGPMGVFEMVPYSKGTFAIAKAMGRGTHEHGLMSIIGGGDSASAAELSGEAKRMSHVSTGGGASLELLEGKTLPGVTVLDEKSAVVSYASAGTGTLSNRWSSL
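Recombinant glycosomal PGK reaction used 1,3-bisphosphoglycerate generated in-well by GAPDH (100nM final) in 100mM TEA pH 7.6, 5mM MgCl2, 0.01% Tween-20. After 60 minutes at room temperature, ATP was read by Kinase-Glo Plus luminescence end-point.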
GLS hit conf = confirmation of human glutaminase inhibitors | shares compounds with GLS inh | biochemical glutaminase enzyme inhibition assay | Potency, µM (top dose mostly 46.1 µM), actives largely listed as inhibitors | 35 tested, under 10 active; calls by dose curve
HRP GOx counter = inhibits HRP glutamate oxidase coupled readout, glutaminase counter-screen; shares compounds with GLS inh; HRP/glutamate oxidase coupled Amplex Red fluorescence counterscreen; activity change, negative = inhibition, % at 46.1 µM; 35 tested, under 10 active; AID 624262
HEK293 tox = reduces HEK-293 viability in glutaminase inhibitor counter-screen. shares compounds with GLS inh. HEK-293 viability, CellTiter-Glo luminescence, 24 h. activity change, negative = cytotoxicity, % at 46.1 µM. 35 tested, under 10 active
Numbers stand for hits; - = inactive; ? = inconclusive; . = no result shown; [ ] = remark or other dose. Unless noted, calls follow the shape of the dose curve; as a rule, active = well fitted curve in the direction sought with a large enough effect; inconclusive = small, poorly fitted or top-dose-only effect, or another doubt; inactive = no such curve, though single readings can be large; an effect the other way counts as inactive or inconclusive.

SMILES	B2AR arrestin	Chronic BCR inh	Tb PFK inh	Pin1 inh	GLS inh	PGK inhibitor	others
Cc1ccc(C(=O)Nc2ccc(S(=O)(=O)O)c3cc(S(=O)(=O)O)cc(S(=O)(=O)O)c23)cc1NC(=O)c1cccc(NC(=O)Nc2cccc(C(=O)Nc3cc(C(=O)Nc4ccc(S(=O)(=O)O)c5cc(S(=O)(=O)O)cc(S(=O)(=O)O)c45)ccc3C)c2)c1	.	.	.	.	8.9µM	.
Cc1oc2c(cc(NS(=O)(=O)c3ccc(Cl)cc3)c3ccccc32)c1C(=O)O	-	-	-	?	16µM	-	GLS hit conf=?;HRP GOx counter=-;HEK293 tox=-
O=C(CNC(=O)c1ccc(C(F)(F)F)cc1)OC(C(=O)Nc1cc(C(F)(F)F)ccc1Cl)c1ccccc1 (stereo not given)	.	.	.	-	.	.
C=C(C)C(=O)Nc1cccc(C2=NOC3(C2)C[C@@H](C(N)=O)N(C(=O)c2cc([N+](=O)[O-])cc([N+](=O)[O-])c2C)C3)c1 (stereo not given in full)	-	-	?	?	?	11µM
COc1ccccc1NS(=O)(=O)c1cc(N)ccc1N1CCCC1	-	-	-	-	?	-	GLS hit conf=-;HRP GOx counter=?;HEK293 tox=-
CCN(CC)Cc1cc(O)c(CN(CC)CC)cc1O	-	-	-	?	16µM	-
C/C(=N\NC(=S)NCc1ccccc1)c1ccc(Cl)s1	-	-	-	-	-	-
Cc1onc(-c2ccccc2Cl)c1C(=O)NCc1ccco1	-	-	-	?	10µM	-[11.5 µM]
COc1ccc(-c2cc(=O)oc3c(O)c(O)ccc23)cc1	-	-	-	?	4.5µM	?
NCCCCC(NC(=O)C1CCCN1C(=O)C1CSSCC(N)C(=O)NC(Cc2ccccc2)C(=O)NC(Cc2ccccc2)C(=O)NC(CCC(N)=O)C(=O)NC(CC(N)=O)C(=O)N1)C(=O)NCC(N)=O (stereo not given)	.	.	.	.	-	.
O=C(Cc1ccc(Cl)cc1)Nc1ccc(N2CCCC2)cc1	-	-	-	-	-	-
O=C(CC1SC(=O)N(c2ccccc2)C1=O)Nc1ccc(Cl)cc1 (stereo not given)	-	?	?	-	11µM	-
CC(C)N1Cc2ccc(Nc3nn4c(=O)c5ccccc5nc4s3)cc2C1	.	.	.	-	.	.
O=C(NNc1ccc(-c2csnn2)cc1)c1cc(Cl)cc(Cl)c1	-	-	-	-	?	-
C=C(C)C(=O)Nc1cccc(C2=NOC3(C2)C[C@H](C(N)=O)N(C(=O)/C=C/C)C3)c1 (stereo not given in full)	-	-	?	-	-	?
CCOC(=O)CSc1nc(N)c(C#N)c(-c2ccc(OCC)cc2)c1C#N	-	-	-	-	-	.
Cc1ccc(C)n1Cc1ccc(C(=O)O)cc1	-	-	6.7µM	?	7.1µM	3.2µM
O=[S+]([O-])(NC[C@H]1CCC[C@H](CN[S+](=O)([O-])c2c(F)cccc2F)C1)c1ccc2c(c1)OCCO2	.	.	.	-	.	.
COc1ccc2[nH]c3c(=O)n(Cc4ccc(C(=O)N5CCC(C(N)=O)CC5)cc4)c(=S)[nH]c3c2c1	-	-	-	?	22µM	-
CC(=O)Nc1sc2c(c1-c1nc3ccccc3s1)CNCC2	.	.	.	-	.	.
CC(=O)Nc1cc(=O)c2cccnc2[nH]1	.	.	.	?	16µM	-
Cc1ccc(CNC(=O)c2ccc3c(c2)NC(=O)C(CS(=O)(=O)Cc2ccc(F)cc2)N3)cc1 (stereo not given)	.	.	.	-	13µM	-
CCOC(=O)c1sc(NNC(=O)c2ccc(F)cc2)nc1C	-	?	-	-	?	-
Cc1cc(NC(=O)CSc2cn(CCNC(=O)c3ccccc3)c3ccccc23)no1	-	?	-	?	8.9µM	7.1µM
COC(=O)CSc1nc(C)c(C(C)=O)cc1C#N	-	?	-	-	-	-
SMILES	B2AR arrestin	Chronic BCR inh	Tb PFK inh	Pin1 inh	GLS inh	PGK inhibitor	others
CC(=O)Nc1ccc(C=NNc2ccc([N+](=O)[O-])cc2S(=O)(=O)Nc2ccccc2C(=O)O)cc1	-	-	-	?	?	?
COc1ccc(NS(=O)(=O)c2cc(NC(=O)[C@H](C)NC(N)=O)ccc2N2CCCC2)cc1	-	?	-	-	16µM	-	GLS hit conf=-;HRP GOx counter=?;HEK293 tox=-
CCOC(=O)c1nn(-c2ccccc2)c(=O)cc1OCC(=O)Nc1cc(C)ccc1OC	-	-	-	-	7.9µM	-
N#Cc1ccc(N2CCN(S(=O)(=O)c3ccc4c(c3)CC(=O)N4)CC2)cc1	.	.	.	-	.	.
C[N+](C)(CCCCCC[N+](C)(C)C1c2ccccc2-c2ccccc21)C1c2ccccc2-c2ccccc21	.	.	.	.	-	.
CC(=O)Nc1ccc(Oc2cc(C#N)c(C#N)cc2N2CCOCC2)cc1	-	21µM	-	-	-	-
O=C(c1cc(-c2ccncc2)nc2ccccc12)N1CCN(c2ccccc2O)CC1	-	-	-	-	-	-
NC(=O)C1CCN(c2nccc(Cl)n2)CC1	.	.	.	-	.	.
CN1CCN(c2cccc(CNc3nn4c(=O)c5ccccc5nc4s3)c2)CC1	.	.	.	-	.	.
Nc1cc(S(=O)(=O)N2CCN(S(=O)(=O)c3ccc4c(c3)OCCO4)CC2)ccn1	.	.	.	-	.	.
O=C(CCn1cnc(-c2ccccc2)c1-c1ccccc1)N/N=C/c1ccc(O)cc1	-	-	-	-	-	-
COc1ccccc1N(C)S(=O)(=O)c1ccc(C(=O)OCC(=O)N(C)c2ccccc2)cc1	-	-	-	-	7.1µM	-	GLS hit conf=-;HRP GOx counter=-;HEK293 tox=-
Cc1c(C)c2c(c(C)c1OC(=O)CCC(=O)OCCO)CC[C@](C)(CCC[C@H](C)CCC[C@H](C)CCCC(C)C)O2	.	.	.	.	-	.
CCN(Cc1ccccc1)c1ccc(Br)cn1	.	.	.	-	.	.
Cc1cc2c(s1)c1cnn(Cc3cc(F)cc(F)c3)c(=O)c1n2C	.	.	.	-	.	.
Cc1ccc(S(=O)(=O)Nc2cc(Cl)c(O)c3ncccc23)cc1	-	-	-	-	7.1µM	-	GLS hit conf=?;HRP GOx counter=-;HEK293 tox=?
Cc1ccc(S(=O)(=O)Nc2ccc(O)c3ccccc23)c(C)c1	-	?	-	-	7.9µM	-	GLS hit conf=?;HRP GOx counter=-;HEK293 tox=-
Cc1ccc(S(=O)(=O)Nc2cc(C)c(O)c(Sc3n[nH]c(C)n3)c2)cc1	-	-	-	-	10µM	-	GLS hit conf=?;HRP GOx counter=?;HEK293 tox=-
COc1cc(CC2COC(c3ccc(O)c(OC)c3)C2COC(C)=O)ccc1O (stereo not given)	-	?	-	?	11.2µM	?
CCC(=O)NCC(=O)OCC(=O)c1ccccc1	-	?	-	-	25µM	-
Cc1ccc(NS(=O)(=O)c2cc3c(cc2-c2cn[nH]c2)NC(=O)CO3)cc1C	.	.	.	-	.	.
CC1=NN(c2ccc(C)cc2)C(=O)/C1=C\C=C\c1ccccc1	-	-	-	-	-	-

High-throughput results from PubChem BioAssay.
